Assay results published in PubChem BioAssay AID1159580 (chemical genetic matrix, 2015).
The whole screen tested about 5,500 compounds, of which about 2,000 (36%) were called active. About 18% were inconclusive and are not listed. Cut-off read from the data, not from the text of the source: active = normalized growth mostly below about 0.91 (no sharp cut-off); inconclusive = no clear call, values can overlap the other calls; inactive = mostly above about 0.92. The list shows a part of the results.

Test: chemical genetic growth profiling, strain panel (AID 1159580);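 note: tested at 20 µM; growth read once vehicle control cultures reached saturation at 30 °C; 1 = growth at the plate median or of vehicle wells; lower values mean less growth of the strain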
Conditions: S. cerevisiae deletion strains, growth OD

Measured: normalized growth

O=S1OCC2C(CO1)C1(Cl)C(Cl)=C(Cl)C2(Cl)C1(Cl)Cl (centres undefined)
inactive: locus YAL013W, strain DEP1, stronger effect = lower value 0.973 | locus YAL021C, strain ccr4, stronger effect = lower value 0.982 | locus YAL026C, strain drs2, stronger effect = lower value 0.98 | locus YAL030W, strain snc1, stronger effect = lower value 0.993 | locus YBL061C, strain skt5, stronger effect = lower value 1 | locus YBR009C, strain hhf1, stronger effect = lower value 0.989 | locus YBR021W, strain FUR4, stronger effect = lower value 0.993 | locus YBR023C, strain chs3, stronger effect = lower value 0.987 | locus YBR171W, strain sec66, stronger effect = lower value 0.974 | locus YBR229C, strain ROT2, stronger effect = lower value 0.998 | locus YBR231C, strain swc5, stronger effect = lower value 0.992 | locus YBR279W, strain paf1, stronger effect = lower value 1 | locus YCL011C, strain gbp2, stronger effect = lower value 0.98 | locus YCL016C, strain dcc1, stronger effect = lower value 0.999 | locus YCL029C, strain bik1, stronger effect = lower value 0.972 | locus YCL061C, strain MRC1, stronger effect = lower value 0.983 | locus YCL069W, strain vba3, stronger effect = lower value 0.99 | locus YCR088W, strain abp1, stronger effect = lower value 0.98 | locus YDL005C, strain med2, stronger effect = lower value 1 | locus YDL035C, strain GPR1, stronger effect = lower value 0.983 | locus YDL040C, strain nat1, stronger effect = lower value 0.994 | locus YDL074C, strain BRE1, stronger effect = lower value 0.999 | locus YDL101C, strain DUN1, stronger effect = lower value 0.972 | locus YDL134C, strain PPH21, stronger effect = lower value 0.997 | locus YDL185W, strain tfp1, stronger effect = lower value 0.948 | locus YDL192W, strain arf1, stronger effect = lower value 0.98 | locus YDR001C, strain nth1, stronger effect = lower value 0.974 | locus YDR069C, strain doa4, stronger effect = lower value 0.973 | locus YDR101C, strain arx1, stronger effect = lower value 0.992 | locus YDR150W, strain NUM1, stronger effect = lower value 0.991 | locus YDR159W, strain sac3, stronger effect = lower value 0.893 | locus YDR162C, strain NBP2, stronger effect = lower value 0.946 | locus YDR195W, strain ref2 1.04 | locus YDR297W, strain sur2, stronger effect = lower value 0.983 | locus YDR318W, strain mcm21, stronger effect = lower value 0.973 | locus YDR334W, strain swr1, stronger effect = lower value 0.99 | locus YDR335W, strain msn5, stronger effect = lower value 0.995 | locus YDR388W, stronger effect = lower value 0.981 | locus YDR392W, strain spt3, stronger effect = lower value 0.823 | locus YDR502C, strain sam2, stronger effect = lower value 0.96 | locus YEL003W, strain gim4, stronger effect = lower value 0.931 | locus YEL037C, strain rad23, stronger effect = lower value 1 | locus YEL061C, strain CIN8 (second series), stronger effect = lower value 0.983 | locus YEL061C, strain CIN8, stronger effect = lower value 0.992 | locus YER015W, strain faa2, stronger effect = lower value 0.993 | locus YER016W, strain bim1, stronger effect = lower value 0.991 | locus YER110C, stronger effect = lower value 0.986 | locus YER111C, strain swi4, stronger effect = lower value 0.997 | locus YER155C, strain BEM2 (second series), stronger effect = lower value 0.988 | locus YER155C, strain BEM2, stronger effect = lower value 0.973 | locus YER167W, strain BCK2, stronger effect = lower value 0.966 | locus YFR010W, strain ubp6, stronger effect = lower value 0.984 | locus YGL078C, strain dbp3, stronger effect = lower value 0.968 | locus YGL086W, strain mad1, stronger effect = lower value 0.975 | locus YGL167C, strain pmr1, stronger effect = lower value 0.989 | locus YGL173C, strain kem1, stronger effect = lower value 0.992 | locus YGL227W, strain vid30, stronger effect = lower value 0.987 | locus YGL240W, strain doc1, stronger effect = lower value 0.988 | locus YGL248W, strain PDE1, stronger effect = lower value 1.01 | locus YGL253W, strain hxk2, stronger effect = lower value 0.987 | locus YGR078C, strain PAC10, stronger effect = lower value 0.97 | locus YGR135W, strain pre9, stronger effect = lower value 0.978 | locus YGR229C, strain SMI1, stronger effect = lower value 0.992 | locus YGR252W, strain gcn5, stronger effect = lower value 0.984 | locus YHR013C, strain ard1, stronger effect = lower value 0.862 | locus YHR027C, strain rpn1, stronger effect = lower value 0.996 | locus YHR030C, strain SLT2, stronger effect = lower value 0.979 | locus YHR079C, strain IRE1 (second series), stronger effect = lower value 0.977 | locus YHR094C, strain hxt1, stronger effect = lower value 0.971 | locus YHR129C, strain ARP1, stronger effect = lower value 1.01 | locus YHR142W, strain chs7, stronger effect = lower value 0.971 | locus YHR200W, strain rpn10, stronger effect = lower value 0.972 | locus YIL066C, strain RNR3, stronger effect = lower value 0.966 | locus YIL073C, strain SPO22, stronger effect = lower value 0.887 | locus YIL125W, strain kgd1, stronger effect = lower value 0.982 | locus YIR030C, strain dcg1, stronger effect = lower value 0.98 | locus YJL092W, strain hpr5, stronger effect = lower value 0.987 | locus YJL095W, strain BCK1 (second series), stronger effect = lower value 1.01 | locus YJL095W, strain BCK1, stronger effect = lower value 0.999 | locus YJL115W, strain asf1, stronger effect = lower value 0.977 | locus YJL129C, strain trk1, stronger effect = lower value 0.888 | locus YJL134W, strain LCB3, stronger effect = lower value 0.966 | locus YJL154C, strain vps35, stronger effect = lower value 0.983 | locus YJL164C, strain tpk1, stronger effect = lower value 0.942 | locus YJL168C, strain set2, stronger effect = lower value 0.974 | locus YJL187C, strain SWE1 (second series), stronger effect = lower value 0.979 | locus YJL187C, strain SWE1, stronger effect = lower value 0.995
active: locus YDR137W, strain rgp1, stronger effect = lower value 1.17 [resistant] | locus YJL166W, strain qcr8, stronger effect = lower value 0.875
